Experimental findings from PubChem BioAssay AID463190 (Sanford-Burnham Center for Chemical Genomics, 2010) are described below.

About 7,300 (2.2%) of roughly 330,000 compounds were called active.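 How the source made its calls: active means inhibition of at least 40%; inactive means the rest.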 This excerpt belongs to a sample that is enriched for actives.

A short description of the assay: growth inhibition of tim10-1 ts yeast – luminescence, uHTS, primary screen (AID 463190).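 Further: mutant grown at 25 °C; 0% = DMSO wells with yeast and 100% = wells holding no yeast.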 The following applies: S. cerevisiae tim10-1 ts strain growth, BacTiter-Glo, 24 h; at 20 µM; active compounds read high.
What is called inhibition is the relative decrease from the control value, in per cent. As for `Cc1ccc(C(=O)CSc2ccccc2C(=O)O)cc1`, the inhibition is -0.398% (inactive).
For `CN(Cc1c(F)cccc1Cl)S(=O)(=O)c1cccs1`, the inhibition is -0.379% (inactive).
Consider `CCOC(=O)C1=C(c2ccccc2)NC(=O)NC1c1cc(OC)c(OC)cc1OC` (stereo unspecified), for which the inhibition was 2.13% (inactive).
With `CCCCN=C1N/C(=C\c2ccco2)C(=O)N1c1ccccc1` the figure was 28% (inactive).
Consider `Fc1ccccc1-c1cc2cc3c(cc2cn1)OCO3`, for which the inhibition is -19.8% (inactive).
With `COc1ccc(C(=O)Nc2nc(-c3ccc(OC)cc3)c(-c3ccc([N+](=O)[O-])cc3)s2)cc1` the figure was 14.1% (inactive).
Take `Cc1ccccc1OCC(=O)NNC(=O)c1ccc(-n2cncn2)c([N+](=O)[O-])c1`: the inhibition was -11% (inactive).
The same measure for `Cc1cc(C)nc(SCC(=O)N(C)C)n1`: 9.12% (inactive).
The same measure for `C=CCCC(=O)Nc1nc(C)c(-c2csc(Nc3ccc(Cl)cc3)n2)s1`: 41.2% (active).
As for `Cc1cn(COC/C=C/c2ccccc2)c(=O)[nH]c1=O`, the inhibition is 7.72% (inactive).
As to `O=C(CCCOc1ccc(Cl)cc1Cl)NNC(=O)C1CCC1`, the inhibition is 5.85% (inactive).
Turning to `CN(C)c1ccc(/C=C/C(=O)c2ccc(O)cc2)cc1[N+](=O)[O-]`, the inhibition is 15.8% (inactive).
With `CCOC(=O)C1(C(F)(F)F)N=C(N(C)C)OC(N(C)C)=N1` the figure was 0.707% (inactive); with `Cc1oc2c(c1C(=O)N1CCOCC1)C(=O)c1ccccc1C2=O`, 58.7% (active); with `COc1ccc(C(=O)Nc2sc(C)c(C)c2CN2CCOCC2)cc1`, 34.2% (inactive).
For the compound `Cc1cc(C)c(S(=O)(=O)c2ccccc2)c(OC(=O)c2c(F)cccc2Cl)n1`, the inhibition was 42.6% (active).
In the case of `Fc1cccc2ncnc(OCc3ccccc3)c12`, the inhibition is 5.91% (inactive).
The same measure for `CC(Nc1ccccc1)c1cccnc1` (stereo unspecified): -3.38% (inactive).
As for `Cc1ccc(C)c(CN2CCC(CNC(=O)Nc3ccc(C)c(F)c3)CC2)c1`, the inhibition was 30.5% (inactive).
Take `O=[N+]([O-])c1cccc(/C=N/Nc2ncc(Br)cn2)c1`: the inhibition was -23.5% (inactive).
Take `O=S(=O)(c1ccc(Cl)cc1)c1nc(-c2ccco2)oc1N1CCCCC1`: the inhibition was 26.4% (inactive).
In the case of `Cc1ccc(C)c(-n2ccnc2SCC(N)=O)c1`, the inhibition is 1.23% (inactive).
As to `CCOc1ccc(CCNC(=O)COC(=O)c2c(OC)cccc2OC)cc1OCC`, the inhibition was 8.9% (inactive).
The same measure for `COc1ccc(/C=N/N=C2/C(=O)Nc3ccccc32)cc1O`: 9.34% (inactive).
Take `O=c1c2cc(-c3ccccc3)sc2nc2n1N=C(c1cccs1)CS2`: the inhibition is 20.5% (inactive).
With `Cc1ccc(NNC(=O)c2c(F)cccc2Cl)cc1Cl` the figure was 14% (inactive); with `CC(C)CC(=O)N/C(N)=N/c1nc2ccccc2s1`, 19.6% (inactive).
With `Cc1ccccc1NCC(=O)N/N=C\c1ccc([N+](=O)[O-])s1` the figure was 53.3% (active); with `COc1ccc(NC(=O)CN(C)C(=O)CNC(=O)C2CCCCC2)cc1`, 3.37% (inactive).
The same measure for `O=C(CSC(=S)N1CCOCC1)c1ccccc1`: 5.05% (inactive); for `Cc1ccc(NC(=O)CCOc2ccccc2)cc1S(=O)(=O)Nc1ccccc1Cl`: 43.7% (active).
With `CCCc1cc(=O)[nH]c(SCc2cc(=O)oc3c(C)c(C)ccc23)n1`, the inhibition is 10.3% (inactive).
`COc1ccc2c(c1)O/C(=C\c1ccccc1O)C2=O`: the inhibition was 18% (inactive).
With `COc1ccc(C(=O)NC(=S)N2CCNC(=O)C2CC(=O)OC(C)C)cc1` (stereo unspecified), the inhibition is -10.3% (inactive).
With `O=C1c2cccnc2C(Nc2ccc(S(=O)(=O)N3CCCCCC3)cc2)N1Cc1ccccc1` (stereo unspecified) the figure was 34.2% (inactive); with `COC(=O)c1ccc(CNC(=O)c2ccc(S(=O)(=O)N3CCCCCC3)cc2)cc1`, 14.2% (inactive); with `O=C1/C(=C\c2ccccc2Cl)SC(=S)N1CCC(=O)N1CCCc2ccccc21`, 41.3% (active).
The same measure for `O=C(CN1CCN(Cc2ccc(F)cc2Cl)C1=O)NCc1cccs1`: 12.6% (inactive); for `NC(=O)C1CCN(C(=O)/C(=C/c2ccco2)NC(=O)c2ccccc2)CC1`: -8.85% (inactive); for `Cc1cccc(Cn2cnc3c(N)c(C)c(C)cc32)c1`: 16.8% (inactive).
On to `O=C(OCC(=O)N1CCc2ccccc21)C1CCCN1S(=O)(=O)c1ccc(Cl)cc1` (stereo unspecified), for which the inhibition was -10.6% (inactive).
With `O=C(Nc1nnc(-c2ccccc2)o1)c1cc(-c2cccs2)nc2ccccc12` the figure was 48.6% (active).
The same measure for `Cc1cc2ccccn2c1C(=O)c1cccc(F)c1`: -8.04% (inactive); for `COc1cc(C(c2c(NC(=O)c3ccco3)sc(C)c2C)N2CCOCC2)cc(OC)c1OC` (stereo unspecified): 20.7% (inactive); for `COc1cccc(C(=O)Nc2cc3c(cc2Br)OCCCO3)c1`: 40.7% (active).
With `O=C(/C=C(O)/C=C/c1ccc(O)cc1)/C=C/c1ccc(O)cc1` the figure was 4.38% (inactive).
With `O=C(NC(=S)Nc1ccccc1N1CCCCC1)c1ccc(F)cc1`, the inhibition is 32.4% (inactive).
With `CCCCn1ccnc1C(=O)c1cccc(S(=O)(=O)N2c3ccccc3CC2C)c1` (stereo unspecified) the figure was 29.3% (inactive); with `N/C(=N\OC(=O)CC1CCCCC1)c1ccccc1`, 49.3% (active); with `O=C(/C=C/c1ccc(Cl)cc1Cl)c1cccnc1`, 25% (inactive).
With `COC(=O)c1sccc1NC(=O)COc1ccc(Cl)cc1` the figure was 7.8% (inactive); with `Clc1ccc(C2CC(c3cccs3)n3ncnc3N2)cc1Cl` (stereo unspecified), 44.6% (active); with `CC1CCN(CC(=O)c2c[nH]c3ccccc23)CC1`, 16% (inactive).
Take `COc1ccc(/C(N)=N/OC(=O)Cc2ccccc2)cc1`: the inhibition is 46.5% (active).
With `CCOc1ccc(NC(=O)c2ccc(NC(=O)CN3C(=O)C(=O)N(CC(C)C)C3=O)cc2)cc1` the figure was 2.57% (inactive).
As for `O=C(NCCCn1ccnc1)/C(=C\c1ccccc1F)NC(=O)c1ccccc1`, the inhibition was -16.4% (inactive).
With `COc1ccc(S(=O)(=O)N2CCN(CC(=O)N3CCOCC3)CC2)cc1OC` the figure was -6.09% (inactive); with `CC(=O)Nc1ccc(S(=O)(=O)N2CCC(C(=O)NC3CC3)CC2)cc1`, 5.84% (inactive).
With `Cc1ccc(C(=O)NC(=S)Nc2ccccc2C)cc1` the figure was 40.5% (active).
Consider `Cc1ccc2c(c1)c1ncnc(N3CCc4ccccc4C3)c1n2C`, for which the inhibition is 44% (active).
For `CCCn1nc(C(=O)NNC(=O)CCOc2ccccc2OCC)c2ccccc2c1=O`, the inhibition was 17.6% (inactive).
With `CCS(=O)(=O)N1CCC(N2CCN(c3ccccc3)CC2)CC1` the figure was 4.85% (inactive).
With `Cc1cccc(OC(C)C(=O)N2CCc3ccccc3C2)c1` (stereo unspecified) the figure was -6.4% (inactive); with `Cc1oc2cc(Br)c(O)c(Br)c2c1C(=O)c1ccccc1`, 41.8% (active).
With `COc1ccnc(Oc2ccccc2)n1` the figure was -10.3% (inactive); with `O=C(N/N=C\c1cccc(Br)c1)c1ccccc1-n1cccc1`, 57.6% (active); with `COc1ccc(-c2cc3ncccc3cn2)cc1`, 8.87% (inactive).
On to `O=C(Nc1ccccc1F)c1ccc(S(=O)(=O)N2CCCCCC2)cc1`, for which the inhibition is 18.9% (inactive).
The same measure for `COC(=O)c1ccc(COc2ccc(/C=C/C(=O)c3ccc(OC)c(CSCC(=O)O)c3)cc2OC)cc1`: 29.5% (inactive).
The same measure for `CS(=O)(=O)N(Cc1ccccc1)c1ccc(C(=O)NN=C2CCCCCC2)cc1`: 17.2% (inactive); for `CC(=O)Nc1ccc(C(=O)NNC(=O)CCCCC(=O)NNC(=O)c2ccc(NC(C)=O)cc2)cc1`: 10.6% (inactive).
For `O=C(O)CC12CC3CC(C1)CC(n1ncc(NCc4ccc(F)cc4)c(Cl)c1=O)(C3)C2`, the inhibition is 0.72% (inactive).
With `Cc1ccccc1CC1(CO)CCCN(C(=O)c2cc(-c3ccccc3)no2)C1` (stereo unspecified) the figure was 42.6% (active).
The same measure for `Cc1ccccc1-c1ccc(Nc2ccc(C(=O)N3CCOCC3)cc2)nn1`: 3.37% (inactive).
With `O=S(=O)(Nc1ccccn1)c1cccc(S(=O)(=O)c2ccc(Cl)cc2)c1`, the inhibition was 14.9% (inactive).
With `Cc1csc(NC(=S)Nc2cccc(Cl)c2)n1` the figure was 29.1% (inactive).
The same measure for `C/C(=N\NC(=S)NCc1ccccc1)C1CCCCC1`: 42.6% (active); for `C[C@H](NC(=O)OC(C)(C)C)c1nnc(SCC(=O)Nc2ccc(Br)cc2)o1`: 20.6% (inactive).
With `O=C(NCCc1ccccc1)Oc1ccc(Cl)cc1`, the inhibition was 13.9% (inactive).
`O=S(=O)(c1ccc(F)cc1)n1ccc(-c2cnc(-c3ccccc3)s2)n1`: the inhibition is 24.1% (inactive).
The same measure for `COc1ccccc1OCCNCC(O)COc1cccc2[nH]c3ccccc3c12` (stereo unspecified): 22.3% (inactive).
With `OCC[C@H]1C[C@H](O)[C@@H](O)[C@]2(Cc3ccccc3CO2)O1`, the inhibition was 19% (inactive).
`O=C(NCCCN1CCOCC1)c1ccc(N2CCCC2)c([N+](=O)[O-])c1`: the inhibition is -9.34% (inactive).
As for `CCc1cc(C(=O)Nc2nnc(C3CC3)s2)sc1C`, the inhibition is 14.7% (inactive).
For `CCc1cccc(C)c1NS(=O)(=O)c1c(C)nc2sccn2c1=O`, the inhibition is 21.8% (inactive).
The same measure for `Cc1c(C(=O)NCCN2CCOCC2)sc2nc(-c3ccc(F)cc3)cn12`: 4.04% (inactive); for `Cc1onc(NC(=O)c2ccc([N+](=O)[O-])o2)c1Br`: 42.4% (active).
As to `CN(CC(=O)Nc1c(Cl)cccc1Cl)C(=O)c1ccncc1`, the inhibition is 1.02% (inactive).
With `COc1cc(N=Cc2c(O)[nH]c3ccccc23)cc(OC)c1OC` the figure was 44% (active); with `Cc1ccc(C(=O)O)cc1S(=O)(=O)NCC1CCCO1` (stereo unspecified), -1.57% (inactive).
The same measure for `COc1ccc(C(=O)OCC(=O)NCC2CCCO2)cc1[N+](=O)[O-]` (stereo unspecified): -1.22% (inactive).
